RT RNaseH block = blocks HIV-1 RNase H cleavage of RNA/DNA duplex | P04585 | RT-RNase H RNA/DNA duplex cleavage, fluorescence | inhibition, % at 10 µM | 65,000 compounds, 1.9% hits | AID 565; in the data active = inhibition above about 50%
RmlCD inh mix = RmlC/RmlD inhibition, mixture screen. RmlC/RmlD coupled enzyme inhibition, 384-well mixture HTS. 110,000 compounds, 0.39% hits. inhibition, % at 5.5 µM. AID 1532; in the data active = inhibition above about 30%, passing the limit was not always enough
RmlCD fluor art = counter-screen for RmlC/RmlD inhibitors: fluorescence artifact; shares compounds with RmlCD inh mix; RmlC/RmlD assay fluorescence artifact counter-screen; calls only; 360 compounds, 96% hits; AID 1696; call rule not given here;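 note: compound alone with no enzyme and no substrates present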
Numbers stand for hits; n = inactive; x = no result given; + = active, no number. The full list was thinned out, with hits kept by preference.

SMILES	RT RNaseH block	RmlCD inh mix	RmlCD fluor art
COc1ccc2oc(=O)c(C(=O)n3ccc(C)n3)cc2c1	x	111	+
COc1ccc(N2CCN(Cc3cc(=O)oc4cc(C)c(Cl)cc34)CC2)cc1	n	n	x
N#Cc1c(N)n(CCOC(=O)c2cccc([N+](=O)[O-])c2)c2nc3ccccc3nc12	x	45	+
C=CC[C@@H]1C=C(C)C[C@H](C)C[C@H](OC)[C@H]2O[C@@](O)(C(=O)C(=O)N3CCCC[C@H]3C(=O)O[C@H](/C(C)=C/[C@@H]3CC[C@@H](O)[C@H](OC)C3)[C@H](C)[C@@H](O)CC1=O)[C@H](C)C[C@@H]2OC	x	n	x
CCOC(=O)c1cc2sc(C)cc2n1CC(=O)Nc1cccc(C)c1C	n	n	x
Cc1cc(=O)oc2cc(NS(=O)(=O)c3ccccc3)ccc12	x	x	+
N#CC1=C(N)N=C(SCc2cccc3ccccc23)C(C(N)=O)C12CCCCC2 (stereo unspecified)	x	n	x
CCOC(=O)c1sc(NC(=O)CSc2nc3c(cc2C#N)CCCCC3)c(C#N)c1C	x	n	x
O=C(O[C@@H]1OC2COC(=O)c3cc(O)c(O)c(O)c3-c3c(cc(O)c(O)c3O)C(=O)O[C@@H]([C@H]1O)[C@@H]2O)c1cc(O)c(O)c(O)c1	x	n	x
CN(C(=O)C1CCOC1)c1nnc(-c2ccncc2)s1 (stereo unspecified)	n	48	+
Cc1cc2ncn(/N=C/c3ccc([N+](=O)[O-])o3)c2cc1C	x	n	x
CN(C(=O)c1ccncc1)c1nnc(-c2ccncc2)s1	n	103	+
CC12CC(c3ccccc3O1)N(C(=O)c1ccco1)C(=S)N2c1ccc(F)cc1 (stereo unspecified)	x	n	x
Clc1ccccc1-c1nnc2sc(-c3ccncc3)nn12	n	n	x
COCCCn1c2nc3ccccc3nc2c2c(=O)n(Cc3ccc(Cl)cc3)cnc21	n	n	x
O=C(N/N=C/c1ccc2cccc(OCc3ccccc3)c2n1)c1ccc(Br)cc1	x	n	x
COc1ccc2c(c1)-c1ccccc1S(=O)(=O)N2C(C)=O	n	131	+
O=C(Cn1nc(Cc2cccnc2)c2ccccc2c1=O)NCc1ccc(F)cc1	x	n	x
O=C(NCCO)c1ccc2[nH]c3c(c2c1)CCCC3	n	n	x
CCOC(=O)CSC1=C(C#N)C(c2ccccc2F)C(C(C)=O)=C(C)N1 (stereo unspecified)	n	n	x
CN(C)C(=O)COc1ccc2cc(-c3ccccc3)c(=O)oc2c1	n	55	+
CCN1CC2=C(OC(N)=C(C#N)C2c2cccs2)/C(=C\c2cccs2)C1 (stereo unspecified)	x	n	x
Fc1ccccc1-c1nc2c(s1)CCc1onc(-c3ccc(Br)cc3)c1-2	x	n	x
COCCn1c(N)c(C#N)c2nc3ccccc3nc21	x	55	+
COc1ccc(OC)c(C2CC(=O)N3CN(c4ccccc4F)CSC3=C2C#N)c1 (stereo unspecified)	n	n	x
SMILES	RT RNaseH block	RmlCD inh mix	RmlCD fluor art
NC(=O)c1ccc(-c2ncc(-c3ccccc3)o2)cc1	n	73	+
CCCn1c(SCCc2ccccc2)nc2c1c(=O)[nH]c(=O)n2C	n	n	x
CCCCOCCCn1c(-c2ccco2)nc2nc3ccccc3nc21	n	41	+
Cc1cc(C(=O)N2CCN(Cc3ccccc3)CC2)on1	x	n	x
Cc1ccc(CN(c2ccc(C(=O)Nc3cccnc3)cc2)S(C)(=O)=O)cc1	x	n	x
Cc1cccc(Nc2ncc3c(n2)CC(C)CC3=O)c1 (stereo unspecified)	n	n	x

High-throughput results from PubChem.
